# Results published in PubChem BioAssay (NCI).
# The panel holds about 79,000 compounds, 15% with a hit somewhere; the sample as a whole holds those more often. Unmarked numbers belong to inactive results. The source made the active and inactive calls. Cut-off read from the data, not from the text of the source: active = growth inhibition above about 70%; inactive = the rest.
# Legend:
# [1] = NCI Yeast Anticancer Drug Screen. Data for the rad50 strain (AID 155);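 note: 0% = growth of vehicle-only cultures of the same strain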; conditions: S. cerevisiae rad50 strain growth inhibition; at 50.0 µM; hits give high values
# In short: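 Relative growth inhibition (compound vs vehicle) was measured in yeast with a defined repair-gene alteration.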
# [2] = NCI Yeast Anticancer Drug Screen. Data for the mec2-1 strain (AID 157); conditions: S. cerevisiae mec2-1 strain, at 50.0 µM, hits give high values
# In short: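 Compounds were applied to mec2-1 yeast cells. Their growth was then compared with that of vehicle-treated cultures to give growth inhibition.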
# [3] = NCI Yeast Anticancer Drug Screen. Data for the sgs1 mgt1 strain (AID 161);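 note: 0% = growth of cultures given vehicle only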; conditions: S. cerevisiae sgs1 mgt1 strain, at 50.0 µM, hits give high values
# In short: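 Growth of a repair-deficient yeast mutant was monitored after compound treatment and expressed as inhibition relative to vehicle-treated cultures.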
# [4] = NCI Yeast Anticancer Drug Screen. Data for the cln2 rad14 strain (AID 165);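 note: 0% = growth equal to vehicle treated cultures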; conditions: S. cerevisiae cln2 rad14 strain, at 50.0 µM, hits give high values
# In short: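 Strain: cln2 rad14 yeast, altered in cell cycle control and DNA damage repair. Read-out: growth inhibition vs vehicle.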
# [5] = NCI Yeast Anticancer Drug Screen. Data for the bub3 strain (AID 167); conditions: S. cerevisiae bub3 mutant strain, at 50.0 µM, hits give high values
# In short: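 Screening used yeast with an engineered genetic alteration affecting cell cycle control. Compound-exposed cultures were compared with vehicle cultures, and reduced growth was taken as inhibition.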
# [6] = NCI Yeast Anticancer Drug Screen. Data for the mlh1 rad18 strain (AID 175); conditions: S. cerevisiae mlh1 rad18 strain growth inhibition; at 50.0 µM; hits give high values
# In short: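 A repair-deficient yeast strain is exposed to test compound, and growth is scored relative to vehicle-treated controls.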
SMILES,growth inhibition [1] [%],growth inhibition [2],growth inhibition [3],growth inhibition [4] [%],growth inhibition [5] [%],growth inhibition [6]
Cn1c([N+](=O)[O-])cnc1COS(=O)(=O)c1cccnc1,6.05,-9.15%,25.8%,11.1,16.8,15.6%
COc1cc(CCCO)ccc1O,0.85,13.8%,0.25%,-48.1,9.1,-4.1%
CC1(C)CC(C)(C)c2c1oc(=O)c1c3c(oc(=O)c21)C(C)(C)CC3(C)C,15.7,-9.1%,12.8%,35.5,26.2,-9.85%
CCOC(=O)c1ccc(NC(C)=O)cc1,18,9.2%,9.3%,-5.45,-4.45,12.1%
Cc1c(C)c(O)c2c(c1C)C(C)C(=O)OC2=O (configuration not stated),1.2,-37.8%,-13.2%,10,-19.3,-0.15%
CCCCCCC(C)OC(=O)CCl (configuration not stated),-0.55,-6.4%,2.25%,6.1,1.25,0.95%
CC(C)C(CN)(C(C)C)C(C)C,2.35,9.65%,-8.65%,8.55,5.3,-8.6%
C[Si](C)(C)CCCn1ccc(=O)[nH]c1=O,45.6,7.45%,27.8%,-8.15,29.4,-26.3%
CCC(=S)Nc1ccc(Cl)cc1,-1.9,-44.6%,-34.5%,-21.2,-36.9,-35.4%
NC1=Nc2ccccc2Sc2nnc(-c3ccc(Cl)cc3)n21,1.75,-3.25%,-11.8%,-3.3,-15.2,4.6%
CCCCCCCCNc1ncnc2[nH]ncc12,7.15,11.3%,22.1%,6.5,47.2,13.9%
C=CS(=O)CCCCCCC (configuration not stated),25.1,-1.3%,-13.9%,-68.5,4.45,-34.4%
CC(=O)[C@H]1CC[C@H]2[C@@H]3CC=C4C=CCC[C@@H]4[C@H]3CC[C@]12C,-14.1,20.1%,22.9%,-52,18.8,24.4%
C(=Nc1ccccc1)Nc1ccccc1,2.85,15.1%,16.4%,25.9,-15.4,-12.8%
O=c1[nH][nH]c(=O)c2c1ncn2Cc1ccccc1,34.9,-17%,1.7%,-49.5,-14.9,-25.5%
Cc1cc2nnn(-c3ncccc3[N+](=O)[O-])c2cc1C,5,5.85%,-5.2%,17.8,9.8,19.4%
C=C(C)CCCCCCCCC,-4.8,-5.8%,17.6%,1.4,3,-3.25%
Cc1cc(S(=O)(=O)Nc2nc(N)nc(N(C)C)n2)c(S)cc1Cl,1.4,-17.2%,-3.5%,1.9,-46,15.1%
FC(F)(c1nn[nH]n1)C(F)(F)C(F)(F)c1nn[nH]n1,-6.8,-2.6%,-10.8%,-36.2,-1.05,-2.95%
NC(=S)C(=S)NCCO,19.2,1.7%,-5.7%,-68.2,-2.7,-12.1%
C=NC1CCCCC1,0.95,-3.75%,-10.6%,2,14.7,3.75%

SMILES,growth inhibition [1] [%],growth inhibition [2],growth inhibition [3],growth inhibition [4] [%],growth inhibition [5] [%],growth inhibition [6]
OC/C(Cc1cccc(O)c1)=C(/CO)Cc1cccc(O)c1,5.5,7.3%,6.7%,3.45,10.4,8.8%
C/C=C/c1ccc(O)c(OC)c1,13.1,-11.6%,4.85%,-5.95,-3.25,-9.3%
COC1=CC(=C(\C#N)c2ccc(Cl)cc2)/C=CC/1=N/O,20.1,11.6%,3.85%,-7.25,5.75,21.9%
COc1ccc(/C=C/C(=O)c2sc(NC(=S)NC(=O)c3ccccc3F)nc2C)cc1OC,21.1,8.5%,37.6%,30.1,30.9,22.9%
CC1(C)C2CC3C(C2)C31C,1,3.6%,-10.2%,5.35,1.3,-0.75%
C=CCC(C(=C)C)(C(=O)OCC)C(=O)OCC,-23.4,-24.6%,-32.6%,-6.8,-25.4,-31.9%
O=C(N(Cc1ccccc1)c1ccccc1)C(Cl)(Cl)Cl,65.4,76.8% (active),78% (active),30.1,67,78% (active)
O=c1[nH]c2cc(Cl)ccc2nc1/C=C(\O)c1ccccc1,1.35,-18.9%,-5.9%,4.55,-19.1,20.1%
NCC(=O)N[C@H]1c2ccsc2/C(=N/O)[C@H]1O,3.1,5.95%,3.65%,11.3,-10.2,33.2%
O=[N+]([O-])c1ccc(N/N=C(/c2ccccc2)C2CCCC2)c([N+](=O)[O-])c1,11.4,18.6%,12.8%,7.9,11.9,12.9%
CCCCc1c2c(nc3c1CCCC3O)CCCC2 (configuration not stated),-40.4,-63%,-13.9%,13.2,-8.1,-23.9%
COc1cc2c(c(OC)c1OC)-c1ccc(SC)c(=O)cc1[C@@H](NC(=O)C(F)(F)F)CC2,11.1,-53.7%,-18.1%,-13.8,-12.7,-4.75%
CCN1C(=O)CCN(S(=O)(=O)c2ccc(-n3nc(C)cc3C)cc2)C1=S,-5.55,-8.45%,-9.15%,-46.4,1.7,-2.3%
COc1cccc(C2c3cc4c(cc3OC(N3CCOCC3)C2C)OCO4)c1OC (configuration not stated),-25.4,-10.1%,-7.85%,2.55,-2.05,-6.1%
N#CC(CNC1CCCCC1)c1ccccc1 (configuration not stated),-9.35,-4.35%,4.3%,-32.7,15.1,10.7%
CCOc1cc2c(cc1C(C)c1ccc(OCc3ccccc3)cc1)OCO2 (configuration not stated),6.55,3.55%,2.7%,1.25,-2.1,-20.1%
Cc1ccc(-c2cc(-c3cc(-c4ccc(C)cc4)nc(N)n3)nc(N)n2)cc1,3.7,-13.4%,-20.1%,-13.2,-25.1,-13%
CCCCCCCCCCCCCCCCCCCCCCC,-30.4,-15.1%,-21.9%,4.8,-17.2,-18.4%
CN(C)CC(Oc1ccccc1)C(=O)c1ccccc1 (configuration not stated),-3.2,-10.2%,29.8%,-26.3,-16.9,-5.15%
C/C(=N\NC(=S)Nc1cccc2cccc(S(=O)(=O)O)c12)c1ccccn1,3.4,-0.35%,-18.2%,-5.55,-7.4,2.85%
CC(C)=C1C2CCC1[C@H](COS(C)(=O)=O)[C@@H]2COS(C)(=O)=O,-6.7,6.5%,4.45%,16.9,11.1,-11.2%
